# Screening data from PubChem BioAssay.
# HDAC3 inhib – inhibitors of human histone deacetylase 3 | O15379 | recombinant HDAC3, fluorogenic peptide/trypsin coupled, fluorescence | inhibition, % at 8.3 µM | 320,000 compounds, 0.15% hits; in the data active = inhibition above about 26%, passing the limit was not always enough
# Target sequence (O15379 whole entry, looked up): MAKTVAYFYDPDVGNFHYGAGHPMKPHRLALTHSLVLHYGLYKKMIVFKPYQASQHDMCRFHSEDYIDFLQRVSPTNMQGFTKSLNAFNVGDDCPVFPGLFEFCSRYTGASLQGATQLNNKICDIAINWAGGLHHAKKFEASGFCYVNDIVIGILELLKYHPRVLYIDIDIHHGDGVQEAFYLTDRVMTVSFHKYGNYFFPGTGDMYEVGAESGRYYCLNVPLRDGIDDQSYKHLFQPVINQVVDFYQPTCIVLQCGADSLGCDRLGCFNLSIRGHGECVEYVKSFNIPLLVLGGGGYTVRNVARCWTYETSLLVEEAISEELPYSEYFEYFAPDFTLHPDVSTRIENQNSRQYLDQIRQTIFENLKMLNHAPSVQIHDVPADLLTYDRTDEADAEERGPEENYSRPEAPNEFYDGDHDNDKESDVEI
# CR mimetic SO – caloric restriction mimetics inhibiting age-related superoxide in yeast; S. cerevisiae aged cells, superoxide DHE fluorescence; hits give low values; superoxide response (% of plate mean), % at 10 µM; 330,000 compounds, 0.18% hits;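 active = superoxide response under a set limit, about three screen SD below normal, cut at about 65% in these data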;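 note: yeast aged for seven days with compound at 30 °C before DHE staining; 100% = average MFI of all compound-treated wells on the plate with controls excluded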
# HIF act – HIF pathway transcriptional activation; U2OS HRE-luciferase reporter, luminescence; normalized: DMSO 0%, desferrioxamine 100%; AID 1910; activation, % at 7.5 µM (by protocol); 300,000 compounds, 0.32% hits;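 active = mean activation of at least 10% of the iron chelator positive control signal, with at least half of replicates also reaching 10%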
# LANA-H2B inh – blocks KSHV LANA binding to histone H2A/H2B. cell-free LANA-H2A/H2B peptide, fluorescence polarization. inhibition, % (test concentration not listed). 320,000 compounds, 0.6% hits. AID 2629; in the data active = inhibition mostly above about 10%, no sharp cut-off; inactive = mostly below about 6.7%
# The depositor's hits bear a star; · = no result given; + = active, no number; ! = not active in a repeat. An excerpt weighted towards active compounds, which were near 1.2% of everything screened.
SMILES,HDAC3 inhib,CR mimetic SO,HIF act,LANA-H2B inh
COC(=O)[C@@H]1[C@H](CCc2ccccc2)NC(=O)N(Cc2ccccc2)[C@@H]1C,7,113,-1,1
COc1ccc(Cl)cc1C(=O)OCC(=O)N(CC(C)C)c1c(N)n(Cc2ccccc2)c(=O)[nH]c1=O,4,102,0,1
CCC(C)NC(=O)c1ccc2c(c1)S(=O)(=O)c1ccccc1C2=O (stereo unspecified),-8,93,-1,-4
O=C(O)CC(NC(=O)C12CC3CC(CC(C3)C1)C2)c1ccc(OC2CCCC2)cc1 (stereo unspecified),3,113,0,-2
COc1cccc2c1C(=O)c1c(O)c3c(c(O)c1C2=O)C[C@@](O)(C(=O)CO)C[C@@H]3O[C@H]1C[C@H](N)[C@H](O)[C@H](C)O1,-17,127,-3,25*
CC(C)NC(=O)c1nn2c(C(F)(F)F)cc(-c3ccco3)nc2c1Cl,-2,105,-1,43*
CN(CC1CCCO1)S(=O)(=O)c1ccc(C(=O)Nc2ccccc2F)cc1 (stereo unspecified),-3,89,0,1
Cc1cccc(CSc2ccc(S(=O)(=O)N3CCCC3)cn2)c1,3,101,·,2
O=C(N/N=C/c1ccc(O)cc1O)c1ccncc1,6,95,0,0
NC(=O)c1c(-c2ccccc2)oc2ccc(O)cc12,3,92,0,17*
O=C(CSc1nc2ccccc2c(=O)n1-c1ccccc1F)NC1CC1,3,106,·,-2
CC(Oc1ccccc1F)c1nnc(SCC(=O)N(c2ccccc2)C2CCS(=O)(=O)C2)o1 (stereo unspecified),14,109,·,-5
COc1ccc(NC(=O)CCC(=O)NCCO)cc1,0,98,0,1
C/C(=N\Nc1ncnc2sc(C)c(C)c12)c1ccccn1,13,36*,96*,0
O=C(COc1ccc([N+](=O)[O-])cc1)NNC(=O)Nc1ccccc1F,·,97,0,-2
COc1cc(NC(=O)C2CC(c3c(F)cccc3Cl)=NO2)cc(OC)c1OC (stereo unspecified),-4,101,1,4
COc1cccc2sc(Nc3nc(-c4ccccn4)cs3)nc12,-2,102,94*,-6
CC1(C)Cc2ccccc2C(C(Cc2ccccc2)C(N)=O)=N1 (stereo unspecified),-8,99,0,6.5*
O=S(=O)(NC(=S)NC1CCCCC1)c1cccs1,-2,90,0,3
Cc1cc(C)nc(/N=C(\N)Nc2ccc(OCCC(C)C)cc2)n1,-3,93,0,1
COc1cc2c3c(c1)C1(C(=O)N3C(C)(C)C=C2C)C(C#N)=C(N)Oc2cc(C)oc(=O)c21 (stereo unspecified),·,·,0,60*
COc1ccc(NC(=O)Cn2c(=O)oc3ccccc32)cc1,-7,103,0,-5
O=C(C[C@H]1C/C=C\CC[C@H](Cc2ccc(F)cc2)C(=O)O[C@@H](c2ccccc2)CNC1=O)N[C@@H](CO)Cc1ccccc1,2,83,·,-7
COc1ccc(C(=O)Nc2cc(Cl)ccc2-n2cncn2)c(OC)c1OC,6,114,·,0
S=C(NCc1ccccc1)N/N=C/c1cccs1,5,95,0,13*
SMILES,HDAC3 inhib,CR mimetic SO,HIF act,LANA-H2B inh
COc1ccc(N2CCN(C(=O)CS(=O)Cc3nc(-c4ccc(OC)c(OC)c4)oc3C)CC2)cc1 (stereo unspecified),-7,119,0,16*
CCCc1nc(SCC(=O)c2ccc(F)cc2)c2ccccc2n1,33*,95,0,0
Cc1cc(F)ccc1S(=O)(=O)N1CCCOC1CNC(=O)C(=O)NC1CC1 (stereo unspecified),5,95,0,-3
O=c1c([N+](=O)[O-])c[nH]c2ccccc12,-1,93,0,15*
O=C(N/N=C1\CCCc2c1[nH]c1ccc(Cl)cc21)c1ccncc1,-3,125,-1,44*
COc1ccc(C(C(=O)NCC2CCCO2)N(C(=O)c2snc(C(N)=O)c2N)c2ccc(C)cc2)cc1OC (stereo unspecified),·,·,-12,·
Cc1ccc(O)c(/C=N/NC(=O)CN2CCCC2)c1,2,109,15*,3
O=C(CSc1nc(-c2ccccc2)nn1C(=O)c1ccccc1)Nc1cccc([N+](=O)[O-])c1,41*,102,0,0
CCOCCCn1c(SCC(=O)Nc2ccccc2OC)nc2ccccc2c1=O,1,95,-1,3
Cn1ccnc1SCC(=O)c1ccc(C#N)cc1,36*,103,0,3
CCN1CCN(C(=O)C2c3cc(OC)c(OC)cc3C(=O)N(C)C2c2ccc(SC)cc2)CC1 (stereo unspecified),28*,72,0,-7
CCOc1ccc(-c2c(C#N)c(N)nc3sc(C(=O)c4ccccc4)c(N)c23)cc1,-4,86,0,11*
COC(=O)Cn1c(C)nc(=O)c(-c2ccccc2)c1C,-3,82,0,15*
COC(=O)C(CCCN1C(=O)c2ccccc2C1=O)(NC(C)=O)c1nn[nH]n1 (stereo unspecified),4,110,0,19*
COc1cc(OC)cc(C(=O)NCC(=O)OCC(=O)NCc2ccco2)c1,33*,102,·,3
O=C(Cn1cnc([N+](=O)[O-])n1)N/N=C/c1cc(Cl)ccc1O,10,116,15*,-12
CCc1noc(C)c1C(=O)N1CCCC(C(=O)c2ccc(OC)c(F)c2)C1 (stereo unspecified),-10,104,0,14*
COc1ccccc1N1CCN(C(=O)c2cc3c(=O)n4cccc(C)c4nc3s2)CC1,-8,104,-15,26*
COC(=O)c1c(NC(=O)Cn2cnc([N+](=O)[O-])n2)sc2c1CCC(C)C2 (stereo unspecified),-8,91,0,1
C[C@@H]1C[C@H]2[C@@H]3CCC4=CC(=O)C=C[C@]4(C)[C@@]3(F)[C@@H](O)C[C@]2(C)[C@@]1(O)C(=O)COP(=O)(O)O,5,102,-1,47*!
CCC(=O)NC(c1ccc(OC)cc1)c1cc(Cl)c2cccnc2c1O (stereo unspecified),-5,110,23*,1
CC1CCN(S(=O)(=O)c2ccc(C(=O)Nc3ncccc3O)cc2)CC1,64*,108,3,1
Cc1ccn(CC(=O)NC2CC(C)(C)Cc3c2cnn3-c2ccc(F)cc2)n1 (stereo unspecified),-3,85,3,5
Cc1ccc(-c2ccc(/C=C(\C#N)C(N)=S)n2C)cc1,4,91,·,26*
CC(C)NC(=S)N1CCCN(c2ncccc2[N+](=O)[O-])CC1,7,100,1,4
O=C(NCCc1ccc(F)cc1)C1CCN(C(=O)Nc2ccccc2)CC1,-4,82,·,-13
N#Cc1c(-c2ccccc2F)cc(C2CC2)nc1SCC(=O)c1cccs1,-2,103,0,2
Cc1ccccc1C1CC(c2ccc(F)cc2)Nc2nc(N)nn21 (stereo unspecified),-1,105,0,3
Cc1ccc(NC(=O)c2ccco2)c(NC(=O)c2ccc(Cl)cc2)c1,4,100,2,-5
